About 83,000 compounds went through this panel and 20% of them were active in at least one assay; those are over-represented in the sample as a whole.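 Growth was measured after 48 h exposure to one concentration of compound in 96-well plates. Values under 10 count as active.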 Values without a mark were called inactive. The source made the active and inactive calls.

Common to all, as to assay: NCI-60 one-dose screen, 48 h (100 = growth as untreated, 0 = no growth, -100 = all killed)
What all share (conditions): 10 µM unless noted

Assay [1] deals with HT29 colon.
The test system of assay [2] is SNB-19 CNS.
Assay [3] has as its system U251 CNS.
Assay [4] concerns PC-3 prostate.
The test system of assay [5] is SK-MEL-5 melanoma.
The subject of assay [6] is UACC-62 melanoma.
Assay [7] relates to LOX IMVI melanoma.
The subject of assay [8] is SK-MEL-28 melanoma.
Assay [9] has as its system SK-MEL-2 melanoma.
The subject of assay [10] is SNB-75 CNS.

Take `COc1ccc(C2CC(c3cccc(Nc4ccnc5cc(Cl)ccc45)c3)=NN2C=O)cc1` (stereo unspecified): the growth in assay [1] was -55.8% (active); in assay [2], 42.3%; in [3] it was 16.5%; in assay [4] it was 25.7%; in [5], 14%; in assay [6], 36%. For the same molecule, the figures for the growth in assay [7], in assay [8] and in assay [9] were 31.7%, 62.4% and -9.66% (active), respectively.

As for `OC(CCC(O)(c1ccccc1)c1ccccc1)(c1ccccc1)c1ccccc1`, the growth in assay [10] was 83.9%; in assay [2], 106%; in [3] it was 87.7%; in assay [4], 24.4%; in assay [5], 90.6%; in assay [6], 62.2%. Besides, the growth in assay [7] is 71.4%; in [8], 112%.

For `Cc1cc([N+](=O)[O-])c(C)cc1C(=O)O`, the growth in [1] is 104%; in assay [2], 101%; in assay [3] it was 109%; in assay [4], 99%; in assay [6], 100%; in [7] it was 103%. Further, the growth in assay [8] is 110%; in assay [9], 114%.

In the case of `CN1C(=O)/C(=C/c2nc(-c3cccc(F)c3)n3ccccc23)c2ccccc21`, the growth in assay [1] is 89%; in assay [2] it was 76.8%; in [3] it was 56.7%; in assay [4], 81.6%; in assay [5], 64%; in assay [6], 71.3%. Besides, the growth in assay [7] was 48.8%; in assay [8] it was 89.1%; in [9], 68.2%.

As to `NC(N)=NN=c1c(=O)c2ccccc2c1=O`, the growth is -49.4% (active) in assay [1]; 72.1% in [3]; 78% in assay [4]; 103% in [6]; -44.9% (active) in assay [7]; 80% in assay [8]. Also, in [9], the growth is 118%.

In the case of `CN(C)c1ccc2c(c1)/C(=N/O)c1ccccc1-2`, the growth in assay [10] is 76.8%; in assay [2], 79.6%; in [3], 48.9%; in [4], 72.3%; in assay [5], 90.7%; in [6], 64.7%. The growth in assay [7] was 59.4%; in assay [8] it was 75.7%; in assay [9] it was 111%.

As for `COC1=CC(c2ccc[nH]2)=N/C1=C\c1[nH]c(C)c(C(=O)CCC(=O)Oc2ccc3c(c2)CCC2C3CC[C@]3(C)C(=O)CC[C@@H]23)c1C` (stereo partly specified), the growth is 26.8% in [1]; 95.4% in [2]; 53% in assay [3]; 60.6% in assay [4]; 78% in assay [5]; 65% in assay [6]. Moreover, the growth in assay [8] is 97.3%; in [9] it was 91.3%.

For the molecule `COc1cc(C2CC(c3ccc(C)cc3)=NN2C(C)=O)ccc1Oc1ccnc2cc(Cl)ccc12` (stereo unspecified), the growth in [1] is 77.1%; in assay [2] it was 58.1%; in [3], 14.7%; in [4] it was 67.9%; in assay [5], 91.1%; in [6], 72.5%. In addition, the growth in [7] is 65.6%; in assay [8] it was 108%; in assay [9] it was 60.6%.

With `Cc1cc(=O)n2n1-c1ccc(Cl)cc1NC(=O)C2`, the growth in assay [10] was 86.6%; in assay [2], 97.5%; in assay [3] it was 95.2%; in assay [4], 89.8%; in assay [5] it was 97.5%; in assay [6] it was 107%. Besides, the growth in assay [7] was 98.6%; in [8], 101%; in assay [9], 118%.

Consider `CC[N+](CC)(CCOCCOCC[N+](CC)(CC)Cc1ccc([N+](=O)[O-])cc1)Cc1ccc([N+](=O)[O-])cc1`, for which the growth was 85.7% in assay [10]; 101% in assay [2]; 100% in assay [3]; 87.6% in assay [4]; 96.8% in [5]; 88.4% in assay [6]. Moreover, the figures for the growth in assay [7], in [8] and in assay [9] were 104%, 115% and 106%, respectively.

In the case of `CC/C(=C\c1ccc(N(C)C)cc1)c1nc2ccccc2c(=O)[nH]1`, the growth was 88.3% in assay [10]; 102% in assay [2]; 86.3% in [3]; 107% in assay [4]; 97.4% in assay [5]; 84.1% in assay [6]. Moreover, the growth in assay [7] is 94.2%; in assay [8], 152%; in assay [9], -13.9% (active).

`CCCCCCCCCCCCCCCCCc1nccn1CCO`: the growth was 13.6% in assay [1]; 66.9% in assay [2]; 33.7% in assay [3]; 55.9% in [4]; 70.4% in [5]; 92.4% in assay [6]. Also, the results for the growth in [7] and in assay [9] were -44.4% (active) and 82.2%, respectively.

In the case of `COc1ccc2c(c1)[nH]c(=O)c1c3cc(OC)c(OC)cc3cn21`, the growth in assay [10] was 72%; in assay [2] it was 31.3%; in assay [3] it was -22.4% (active); in [4] it was -90.8% (active); in assay [5], -6.64% (active); in [6] it was 48.9%. Besides, the growth is 9.3% (active) in [7], 61.1% in assay [8] and 6.58% (active) in assay [9].
